Compound activity deposited in PubChem BioAssay by several laboratories.
CIT2-GFP yeast: modulators of CIT2-GFP expression in yeast, primary screen, S. cerevisiae, GFP fusion, multiplex flow cytometry, MLPCN library; S. cerevisiae CIT2-GFP strain, 3 h; 100 means same as DMSO wells; GFP response vs DMSO, % at 10 µM; hit rate 0.065% among 320,000; AID 2029, 2009;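 active = GFP response relative to DMSO above a set limit, near the screen mean plus 3 SD, cut at about 150% in these data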;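 also: ratio of well median GFP fluorescence to mean of DMSO wells on the plate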
RPL19A-GFP yeast: RPL19A-GFP expression modulators in yeast, primary screen, cell-based, S. cerevisiae, multiplex flow cytometry, MLPCN | AID 2025, 2009 | hit rate 0.3% among 330,000 | S. cerevisiae RPL19A-GFP strain, 3 h; stronger effect = lower value | percent response vs DMSO, % at 10 µM;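 active = percent response vs DMSO below 50%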;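 also: median channel GFP fluorescence of the barcoded RPL19A-GFP strain; ratio of sample median GFP to plate DMSO average so 100% = DMSO; lower means less RPL19A-GFP as with rapamycin TOR inhibition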
MEP2-GFP yeast: modulators of MEP2-GFP levels in yeast, primary screen, S. cerevisiae, multiplex flow cytometry, MLPCN library; S. cerevisiae MEP2-GFP strain, 3 h; 100% = DMSO control level; GFP response vs DMSO, % at 10 µM; hit rate 0.51% among 330,000;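 active = GFP response versus DMSO above a set limit, roughly screen mean plus 3 SD, cut at about 180% in these data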;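 also: median GFP fluorescence of the barcode-gated MEP2-GFP cells per well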
LAP4 TOR yeast: modulators of LAP4-GFP expression in yeast, primary screen, S. cerevisiae, multiplex flow cytometry, MLPCN library. 3 h; median GFP as percent of DMSO wells. GFP response vs DMSO, % at 10 µM. hit rate 0.34% among 320,000;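 active = GFP response vs DMSO above a set limit, about the screen mean plus 3 SD, cut at about 150% in these data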
GASC-1 inh: inhibitors of GASC-1 histone demethylase, primary screen, biochemical, fluorescence, DELFIA europium; GST-JMJD2C(1-420) H3K9me3 demethylation; inhibition, % at 2.35 µM; hit rate 0.069% among 330,000; AID 2099, 2009;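 active = more than half of a compound's replicate wells show inhibition beyond 50%, single wells judged on their own value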;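 also: signal counts dimethyl H3K9 product captured on neutravidin plate; 0% = median of DMSO wells and 100% = 0.3 times that DMSO median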
Target sequence (Q9H3R0 1-420 limits assumed): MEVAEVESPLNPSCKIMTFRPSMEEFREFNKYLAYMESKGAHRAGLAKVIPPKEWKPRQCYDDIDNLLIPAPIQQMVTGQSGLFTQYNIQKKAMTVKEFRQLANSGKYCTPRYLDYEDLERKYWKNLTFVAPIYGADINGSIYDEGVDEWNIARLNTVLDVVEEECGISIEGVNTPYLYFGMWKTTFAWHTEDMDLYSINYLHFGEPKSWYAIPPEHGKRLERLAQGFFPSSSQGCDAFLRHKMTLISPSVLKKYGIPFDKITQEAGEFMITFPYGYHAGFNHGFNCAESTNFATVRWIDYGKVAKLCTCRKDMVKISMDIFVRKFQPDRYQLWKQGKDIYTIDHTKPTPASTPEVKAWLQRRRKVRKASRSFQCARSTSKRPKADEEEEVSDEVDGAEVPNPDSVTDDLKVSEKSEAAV
AGP1-GFP MLPCN: modulators of AGP1-GFP expression in yeast TOR pathway, primary screen, cell-based, multiplex flow cytometry, S. cerevisiae, MLPCN library; 3 h; GFP as percent of DMSO wells; GFP response vs DMSO, % at 10 µM; hit rate 0.02% among 320,000;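 active = GFP response relative to DMSO above a set limit, near screen average plus 3 SD, cut at about 150% in these data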;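 also: median GFP channel fluorescence of the gated AGP1 strain per well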
LAP4 cherry2: LAP4-GFP expression modulators in yeast, confirmation, cell-based, second cherry pick, flow cytometry | shares compounds with LAP4 TOR yeast | S. cerevisiae LAP4-GFP strain, 3 h | GFP response vs DMSO, % at 10 µM | hit rate 20% among 590;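 active = GFP signal as percent of the solvent control above about 150%, meaning raised reporter expression, limit read from the data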;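 also: ratio of well median GFP fluorescence to plate DMSO mean so 100% = DMSO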
MEP2 cherry2: modulators of MEP2-GFP levels in yeast, confirmation, S. cerevisiae, flow cytometry GFP, second cherry picks | shares compounds with LAP4 TOR yeast | S. cerevisiae MEP2-GFP strain, 3 h | GFP response vs DMSO, % at 10 µM | hit rate 10% among 590;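 active = GFP signal above 150% of the solvent control wells, that is a rise of more than half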;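 also: median channel GFP fluorescence of all gated yeast cells per well; ratio of median GFP to plate DMSO average so 100% = DMSO level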
RPL19A GFP CP2: RPL19A-GFP modulators in TOR pathway yeast, confirmation, cell-based, S. cerevisiae, flow cytometry, second cherry pick. S. cerevisiae RPL19A-GFP strain, 3 h; stronger effect = lower value; 100% means same as DMSO wells. GFP response vs DMSO, % at 10 µM. AID 2623, 2010. hit rate 3% among 590. shares compounds with LAP4 TOR yeast;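 active = under 65% GFP response relative to DMSO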;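 also: median GFP channel fluorescence per well over the all cells gate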
CIT2 GFP CP2: modulators of CIT2-GFP expression in yeast, confirmation, flow cytometry, second cherry pick, single plex; S. cerevisiae CIT2-GFP strain, 3 h; DMSO control wells read 100%; GFP response vs DMSO, % at 10 µM; hit rate 8% among 590; shares compounds with LAP4 TOR yeast;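 active = GFP response vs DMSO above about 150%, limit read from the data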;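 also: median green fluorescence per well over all gated yeast cells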
AGP1 GFP CP2: AGP1-GFP expression modulators, hit retest, confirmation, cell-based, flow cytometry, S. cerevisiae, cherry pick set 2; 590 tested, under 10 active; percent response vs DMSO, % at 10 µM; shares compounds with LAP4 TOR yeast; S. cerevisiae AGP1-GFP strain, 3 h;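 active = over 150 percent of DMSO response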;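 also: median GFP channel fluorescence over all cells without mother daughter split; sample median GFP divided by mean DMSO control so 100% equals DMSO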
s288c autofluor: compound autofluorescence in yeast s288c, dose response, artefact control for yeast TOR pathway GFP screen, s288c strain | 610 tested, under 10 active | S. cerevisiae s288c, 520 nm autofluorescence, flow cytometry, 3 h; stronger effect = higher value; zero means same as solvent-only cells | AID 2757, 2010 | shares compounds with LAP4 TOR yeast | fluorescence change (kMESF span) at 33 µM;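 active = fluorescence span over the dose series, or activity score, above about 33, limit read from the data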
Yeast autofl DR: autofluorescence of compounds in yeast s288c, dose response, artefact control for yeast TOR pathway GFP screen, primary hits, KU SAR, s288c parental; fluorescence change (span) at 33 µM; 110 tested, under 10 active; S. cerevisiae s288c parental, compound autofluorescence, flow cytometry, 3 h; shares compounds with LAP4 TOR yeast;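 active = fluorescence change span, or the activity score built from it, above 25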
TORC1 bypass: wild-type yeast growth inhibition sparing TORC1 bypass cells, mechanism study for yeast TOR pathway GFP screen, BY4741 wild type, TORC1 bypass strain; shares compounds with LAP4 TOR yeast; S. cerevisiae BY4741 spot growth rating, 48-72 h; stronger effect = lower value; growth rating (0-3) at 30 µM; 120 tested, under 10 active; AID 504456, 2011;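 active = growth rating at most 1 for wild type yeast while the TORC1 bypass strain still grows fully, rated 3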
The depositor's hits bear a star; ? = inconclusive; nt = no result given; [ ] = another dose, or the depositor's remark. Sampled rows, rich in hits. Any-hit rate of the full collection: about 0.97%.

SMILES	CIT2-GFP yeast	RPL19A-GFP yeast	MEP2-GFP yeast	LAP4 TOR yeast	GASC-1 inh	AGP1-GFP MLPCN	LAP4 cherry2	MEP2 cherry2	RPL19A GFP CP2	CIT2 GFP CP2	AGP1 GFP CP2	others
CN1CCN(C(=O)c2cc(COc3c(F)cccc3F)on2)CC1c1ccccc1 (centres undefined)	87	96	101	158*	-24	119	141	163*	109	115	110	s288c autofluor=1.7;Yeast autofl DR=0.87;TORC1 bypass=0
COc1ccc(NC(=O)CN(C)CC(=O)NCC(=O)Nc2ccc(F)cc2)cc1	113	100	97	98	9	113	nt	nt	nt	nt	nt
O=C(OC1CSc2nc3ccccc3n2C1)c1ccco1 (centres undefined)	90	18*	283*	94	2	25	101	105	101	104	104
O=S(=O)(c1ccccc1)c1ccc(C(F)(F)F)cn1	95	92	93	102	-3	nt	nt	nt	nt	nt	nt	s288c autofluor=-0.2
O=[N+]([O-])c1c(NC2CCCCC2)nc(NCc2ccccc2)nc1N1CCOCC1	nt	nt	nt	nt	nt	nt	nt	nt	nt	nt	nt	TORC1 bypass=3
CC(=O)N/N=C/c1cc(C(C)C)cc(/C=N/NC(C)=O)c1O	?	113	195*[may fluoresce violet]	181*[may fluoresce violet]	-5	49	nt	nt	nt	nt	nt
CCc1nnc(NS(=O)(=O)c2ccc(N3C(=O)C4CC=C(Cl)CC4C3=O)cc2)s1 (centres undefined)	109	103	103	101	2	103	nt	nt	nt	nt	nt
CC(=O)c1ccc(NC(=O)Cn2c3ccccc3c3nc(=O)cc(C)n32)cc1	84	56	156	92	9	71	100	102	100	97	100
COc1ccc(C2=CC3=C(Br)C(=O)C(C)(OC(=O)c4cccs4)C(=O)C3=CO2)cc1 (centres undefined)	?	65	159	141	4	18	nt	nt	nt	nt	nt
COc1cccc(N2CCN(c3ccc4nnc(CCC(=O)Nc5ccc(C)cn5)n4n3)CC2)c1	108	60	136	98	17	22	96	98	98	103	100
O=C(Cc1ccc(Cl)cc1)NCCc1ccc(F)cc1	69	96	95	121	-7	100	nt	nt	nt	nt	nt
COc1ccc(NC(=O)CN(C)S(=O)(=O)c2ccc3c(c2)c(=O)n(C)c(=O)n3C)cc1	106	103	100	103	28	104	nt	nt	nt	nt	nt
O=C(NC(=S)N1CCN(C/C=C/c2ccccc2)CC1)c1ccc(Cl)nc1	101	100	103	108	2	108	nt	nt	nt	nt	nt
COc1ccc(NC(=O)/C(C#N)=C\c2ccc(Br)o2)cc1	90	102	94	114	9	103	nt	nt	nt	nt	nt
O=C(NC(=S)NNC(=O)c1cnccn1)c1ccc(Cl)cc1	102	112	117	181*	-3	109	nt	nt	nt	nt	nt	s288c autofluor=2
CCCCc1ccc(/C=C2/C(=O)ON=C2c2ccccc2)s1	97	100	108	104	-6	99	104	108	98	102	104	s288c autofluor=0
CC(=O)c1ccc(S(=O)(=O)NCc2ccc(C(=O)NCC(c3ccccc3)N(C)C)cc2)cc1 (centres undefined)	98	105	106	92	11	104	nt	nt	nt	nt	nt
COc1ccc(-c2nc3ccccc3c(=O)n2CCCN2CCOCC2)cc1	108	104	109	113	4	105	nt	nt	nt	nt	nt
COc1cc(Cl)c(C)cc1NC(=O)CC1CCCC1	95	93	110	87	-17	92	nt	nt	nt	nt	nt
CC1(C)Cc2c(sc(NC(=O)c3ccc4c(c3)OCCO4)c2C(N)=O)C(C)(C)N1	153*	96	117	95	10	107	97	101	99	108	99
CCN(CC(=O)NC(C)(C)C)C(=O)COc1c(Cl)cc(Cl)c2ccc(C)nc12	81	87	97	227*	-6	86	nt	nt	nt	nt	nt	s288c autofluor=1
COc1ccc(CN(C)C(=O)c2ccc(NS(=O)(=O)c3ccc(F)cc3)cc2)c(OC)c1OC	115	105	109	108	11	110	nt	nt	nt	nt	nt
COc1ccc2nccc(/C=C/c3ccnc4ccc(OC)cc34)c2c1	68	62	91	137	4	65	111	111	94	93	92
COCCN(C(=O)C1CC(=O)N(Cc2ccccc2)C1)c1nc(-c2ccc([N+](=O)[O-])cc2)cs1 (centres undefined)	77	92	93	88	-11	88	nt	nt	nt	nt	nt
O=S1(=O)N=C(N2CCCc3ccccc32)c2ccccc21	89	99	104	96	-17	94	nt	nt	nt	nt	nt
COc1ccc(NC(=O)CN(C)C(=O)C2CCCO2)cc1 (centres undefined)	96	95	98	99	2	98	nt	nt	nt	nt	nt
